Measurements reported in the supplement of paper PMC7595190.
Structures can show the parent of a compound that is named as a salt. Values without a mark were called inactive.

Test system: MV4-11
Test: CellTox Green cytotoxicity fluorescence relative to DMSO vehicle (fold of vehicle RFU); higher = more cell death (loss of membrane integrity), active = 2 or more
Method: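 Paediatric AML cell lines (MV4-11, CMK, Kasumi-1; 4x10^4 cells/well, 96-well) treated with single compounds from the Selleckchem apoptosis library at 0.01, 0.1 and 1 µM. Cytotoxicity was read with CellTox Green (RFU, Ex 485/Em 520) at 24, 48 and 72 h and normalised to the 0.1% DMSO vehicle. Normalised RFU >= 2 was taken as a successful, cell-killing treatment.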

Row | Compound | CellTox Green cytotoxicity fluorescence (0.01 µM, 24 h) | CellTox Green cytotoxicity fluorescence (0.01 µM, 48 h) | CellTox Green cytotoxicity fluorescence (0.01 µM, 72 h) | CellTox Green cytotoxicity fluorescence (0.1 µM, 24 h) | CellTox Green cytotoxicity fluorescence (0.1 µM, 48 h) | CellTox Green cytotoxicity fluorescence (0.1 µM, 72 h) | CellTox Green cytotoxicity fluorescence (1 µM, 24 h) | CellTox Green cytotoxicity fluorescence (1 µM, 48 h) | CellTox Green cytotoxicity fluorescence (1 µM, 72 h)
1 | COc1c/c(=C2\C=c3ccccc3=N2)[nH]/c1=C\c1[nH]c(C)cc1C [Obatoclax Mesylate] | 0.935 | 0.93 | 0.916 | 0.96 | 0.997 | 1.02 | 1.21 | 1.78 | 2.14 (active)
2 | N#CC(=Cc1ccc(-c2cc(Cl)ccc2Cl)o1)C(=O)Nc1cccc2ncccc12 | 1.01 | 0.987 | 0.982 | 0.998 | 0.992 | 1.01 | 0.969 | 0.985 | 0.984
3 | CCCCNc1ncc2c(-c3ccc(CN4CCN(C)CC4)cc3)cn([C@H]3CC[C@H](O)CC3)c2n1 | 1.03 | 1.16 | 1.28 | 1.04 | 1.47 | 2.1 (active) | 1.08 | 1.7 | 2.22 (active)
4 | CN[C@@H](C)C(=O)N[C@H](C(=O)N1CCC[C@H]1C(=O)Nc1snnc1-c1ccccc1)C1CCCCC1 | 1.01 | 0.97 | 0.974 | 0.988 | 0.993 | 1 | 1.01 | 1.03 | 1.04
